Targets with a hit are over-represented here; the source holds about 7,900 in all. About 0.6% of all pairs of compound and target were hits. Values without a mark were called inactive.

This is an account of results in the supplement of paper PMC10849652.

MTHFD1, A0A384N5Y3, sequence (A0A384N5Y3 whole entry, looked up): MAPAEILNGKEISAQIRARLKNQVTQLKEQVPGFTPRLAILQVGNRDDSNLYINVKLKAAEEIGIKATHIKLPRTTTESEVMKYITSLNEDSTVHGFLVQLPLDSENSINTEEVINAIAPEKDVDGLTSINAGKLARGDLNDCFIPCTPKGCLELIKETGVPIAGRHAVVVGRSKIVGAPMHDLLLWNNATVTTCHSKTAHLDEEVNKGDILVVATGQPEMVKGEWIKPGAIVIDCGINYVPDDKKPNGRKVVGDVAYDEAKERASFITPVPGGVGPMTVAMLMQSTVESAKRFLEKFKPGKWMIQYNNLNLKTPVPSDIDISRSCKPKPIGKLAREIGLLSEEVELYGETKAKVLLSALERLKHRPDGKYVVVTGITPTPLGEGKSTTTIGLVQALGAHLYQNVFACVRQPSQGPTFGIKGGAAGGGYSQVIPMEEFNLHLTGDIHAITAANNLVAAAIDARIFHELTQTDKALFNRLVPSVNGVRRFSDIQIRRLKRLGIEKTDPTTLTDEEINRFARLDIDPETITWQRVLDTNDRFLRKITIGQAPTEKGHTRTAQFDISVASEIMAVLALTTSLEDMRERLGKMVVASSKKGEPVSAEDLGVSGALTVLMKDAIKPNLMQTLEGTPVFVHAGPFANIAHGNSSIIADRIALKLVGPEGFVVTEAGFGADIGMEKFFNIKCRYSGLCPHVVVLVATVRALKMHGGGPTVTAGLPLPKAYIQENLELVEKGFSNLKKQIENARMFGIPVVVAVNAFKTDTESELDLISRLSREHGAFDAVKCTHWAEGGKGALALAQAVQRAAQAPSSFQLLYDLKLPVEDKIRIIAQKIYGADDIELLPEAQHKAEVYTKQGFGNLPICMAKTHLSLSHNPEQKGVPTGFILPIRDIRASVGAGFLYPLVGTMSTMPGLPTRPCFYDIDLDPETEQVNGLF
UniProt Q9HCE1, sequence (Q9HCE1 whole entry, looked up): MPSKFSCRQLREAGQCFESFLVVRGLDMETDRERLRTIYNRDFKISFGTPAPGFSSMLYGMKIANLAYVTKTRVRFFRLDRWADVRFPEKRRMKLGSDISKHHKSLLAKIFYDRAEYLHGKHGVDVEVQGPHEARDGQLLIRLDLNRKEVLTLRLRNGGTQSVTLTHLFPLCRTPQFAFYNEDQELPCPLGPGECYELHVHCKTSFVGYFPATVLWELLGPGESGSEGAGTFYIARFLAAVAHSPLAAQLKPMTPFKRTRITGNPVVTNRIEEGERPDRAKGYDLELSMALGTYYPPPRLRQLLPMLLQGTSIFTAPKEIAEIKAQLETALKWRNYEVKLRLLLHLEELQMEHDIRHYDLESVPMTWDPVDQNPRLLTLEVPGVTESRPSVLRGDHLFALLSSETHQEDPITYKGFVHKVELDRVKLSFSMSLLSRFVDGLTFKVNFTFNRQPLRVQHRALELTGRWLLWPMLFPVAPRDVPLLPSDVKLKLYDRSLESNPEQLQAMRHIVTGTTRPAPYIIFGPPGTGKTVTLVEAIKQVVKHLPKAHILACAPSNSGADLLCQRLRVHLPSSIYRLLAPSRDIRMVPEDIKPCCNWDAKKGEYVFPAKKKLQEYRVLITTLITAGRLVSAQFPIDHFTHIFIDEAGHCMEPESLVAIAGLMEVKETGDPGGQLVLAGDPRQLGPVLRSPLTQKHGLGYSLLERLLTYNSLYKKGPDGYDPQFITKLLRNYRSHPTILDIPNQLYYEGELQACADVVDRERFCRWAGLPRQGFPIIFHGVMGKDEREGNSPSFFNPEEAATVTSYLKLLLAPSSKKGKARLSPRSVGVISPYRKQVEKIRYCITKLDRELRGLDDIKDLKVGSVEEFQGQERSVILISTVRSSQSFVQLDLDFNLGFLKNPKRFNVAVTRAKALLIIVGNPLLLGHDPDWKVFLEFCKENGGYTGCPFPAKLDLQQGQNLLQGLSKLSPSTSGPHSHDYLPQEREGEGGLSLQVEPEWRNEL
UniProt P15559, sequence (P15559 whole entry, looked up): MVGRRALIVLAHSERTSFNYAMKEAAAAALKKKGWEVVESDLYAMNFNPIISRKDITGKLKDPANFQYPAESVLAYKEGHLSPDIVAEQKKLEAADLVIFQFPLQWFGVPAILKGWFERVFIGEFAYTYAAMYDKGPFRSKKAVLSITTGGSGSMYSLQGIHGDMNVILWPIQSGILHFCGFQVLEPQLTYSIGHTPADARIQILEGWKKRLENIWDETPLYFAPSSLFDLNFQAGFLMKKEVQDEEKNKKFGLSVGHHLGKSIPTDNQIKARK
UniProt Q9HAN9, sequence (Q9HAN9 whole entry, looked up): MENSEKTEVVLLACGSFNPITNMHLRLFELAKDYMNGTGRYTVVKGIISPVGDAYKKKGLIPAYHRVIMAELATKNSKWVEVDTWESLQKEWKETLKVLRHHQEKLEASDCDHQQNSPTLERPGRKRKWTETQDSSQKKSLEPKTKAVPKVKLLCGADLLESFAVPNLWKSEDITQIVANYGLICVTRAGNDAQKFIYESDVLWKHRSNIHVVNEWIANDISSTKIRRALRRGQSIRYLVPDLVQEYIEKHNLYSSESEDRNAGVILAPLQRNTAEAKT
UniProt Q92621, sequence (Q92621 whole entry, looked up): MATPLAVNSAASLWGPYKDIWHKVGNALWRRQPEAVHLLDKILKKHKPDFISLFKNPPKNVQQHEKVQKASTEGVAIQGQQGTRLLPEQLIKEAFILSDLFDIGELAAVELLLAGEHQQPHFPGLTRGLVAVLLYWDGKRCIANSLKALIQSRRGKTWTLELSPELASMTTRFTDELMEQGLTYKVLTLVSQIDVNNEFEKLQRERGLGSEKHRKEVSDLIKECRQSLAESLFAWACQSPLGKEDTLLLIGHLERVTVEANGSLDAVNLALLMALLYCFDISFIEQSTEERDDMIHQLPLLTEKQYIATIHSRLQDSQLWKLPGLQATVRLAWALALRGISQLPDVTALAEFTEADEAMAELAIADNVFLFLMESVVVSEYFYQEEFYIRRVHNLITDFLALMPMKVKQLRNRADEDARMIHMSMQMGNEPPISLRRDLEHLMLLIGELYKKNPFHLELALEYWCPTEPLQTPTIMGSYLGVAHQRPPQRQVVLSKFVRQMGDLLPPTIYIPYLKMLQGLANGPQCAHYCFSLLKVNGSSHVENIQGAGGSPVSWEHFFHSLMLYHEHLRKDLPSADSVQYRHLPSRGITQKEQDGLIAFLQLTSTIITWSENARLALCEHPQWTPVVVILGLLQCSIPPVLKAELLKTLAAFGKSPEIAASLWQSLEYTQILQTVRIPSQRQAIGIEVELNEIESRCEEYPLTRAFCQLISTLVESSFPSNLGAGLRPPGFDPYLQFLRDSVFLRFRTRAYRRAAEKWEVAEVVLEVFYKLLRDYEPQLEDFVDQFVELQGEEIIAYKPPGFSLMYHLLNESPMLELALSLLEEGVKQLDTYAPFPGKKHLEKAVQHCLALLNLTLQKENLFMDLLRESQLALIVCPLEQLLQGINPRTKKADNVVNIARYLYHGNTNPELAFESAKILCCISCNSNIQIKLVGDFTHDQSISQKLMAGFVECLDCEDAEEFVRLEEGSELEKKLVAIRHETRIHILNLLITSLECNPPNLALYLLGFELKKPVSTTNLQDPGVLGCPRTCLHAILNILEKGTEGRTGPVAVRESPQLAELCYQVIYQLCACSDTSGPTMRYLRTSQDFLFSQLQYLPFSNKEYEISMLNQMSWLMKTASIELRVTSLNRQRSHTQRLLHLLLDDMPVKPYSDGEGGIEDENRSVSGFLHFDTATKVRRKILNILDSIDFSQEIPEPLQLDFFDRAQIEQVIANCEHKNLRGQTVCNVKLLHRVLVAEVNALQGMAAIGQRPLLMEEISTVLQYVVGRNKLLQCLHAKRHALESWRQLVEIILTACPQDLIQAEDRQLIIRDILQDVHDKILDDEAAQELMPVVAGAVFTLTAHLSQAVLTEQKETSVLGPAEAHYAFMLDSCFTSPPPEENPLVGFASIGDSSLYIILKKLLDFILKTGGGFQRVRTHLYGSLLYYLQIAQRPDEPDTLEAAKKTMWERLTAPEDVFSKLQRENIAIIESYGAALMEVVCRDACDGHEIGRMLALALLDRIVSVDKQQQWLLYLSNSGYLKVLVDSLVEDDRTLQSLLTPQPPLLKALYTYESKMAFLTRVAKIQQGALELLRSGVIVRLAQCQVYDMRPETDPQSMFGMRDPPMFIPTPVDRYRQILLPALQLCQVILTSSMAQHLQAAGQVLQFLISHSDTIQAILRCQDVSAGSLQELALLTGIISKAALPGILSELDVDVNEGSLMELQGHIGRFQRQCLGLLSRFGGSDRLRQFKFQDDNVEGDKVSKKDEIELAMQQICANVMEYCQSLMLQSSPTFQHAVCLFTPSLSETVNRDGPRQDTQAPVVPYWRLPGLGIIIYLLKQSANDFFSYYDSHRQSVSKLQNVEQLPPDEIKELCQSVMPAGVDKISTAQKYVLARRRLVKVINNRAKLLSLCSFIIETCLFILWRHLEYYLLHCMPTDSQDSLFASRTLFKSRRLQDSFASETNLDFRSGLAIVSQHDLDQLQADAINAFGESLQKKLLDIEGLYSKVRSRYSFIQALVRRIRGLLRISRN
UniProt Q8NCF5, sequence (Q8NCF5 whole entry, looked up): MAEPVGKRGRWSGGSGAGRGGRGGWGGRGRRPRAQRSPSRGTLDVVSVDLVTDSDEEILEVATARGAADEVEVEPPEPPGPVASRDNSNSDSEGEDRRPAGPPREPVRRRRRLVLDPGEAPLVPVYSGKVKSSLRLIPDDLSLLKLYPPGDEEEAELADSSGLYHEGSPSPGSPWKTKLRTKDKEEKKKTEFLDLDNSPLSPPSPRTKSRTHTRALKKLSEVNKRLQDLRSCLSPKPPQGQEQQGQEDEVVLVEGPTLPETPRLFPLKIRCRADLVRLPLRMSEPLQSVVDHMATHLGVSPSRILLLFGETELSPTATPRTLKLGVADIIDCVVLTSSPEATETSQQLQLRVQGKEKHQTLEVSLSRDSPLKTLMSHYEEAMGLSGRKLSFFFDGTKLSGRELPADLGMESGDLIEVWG
UniProt Q9UI09, sequence (Q9UI09 whole entry, looked up): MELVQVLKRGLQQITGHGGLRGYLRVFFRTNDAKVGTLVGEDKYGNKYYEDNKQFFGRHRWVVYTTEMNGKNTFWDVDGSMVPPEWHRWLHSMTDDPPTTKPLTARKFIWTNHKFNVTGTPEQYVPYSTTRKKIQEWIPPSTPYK

Compound in the test: Cc1nc(Nc2n[nH]c3c2CN(C(=O)N[C@H](CN(C)C)c2ccccc2)C3(C)C)c2sccc2n1
Kind of test: log2 fold change, soluble protein after heating vs DMSO (PISA); higher = thermal stabilisation; K562 cells, 10 uM, 30 min; active = over 0.2 and 3.5 SD of the protein, either way, in both replicates (recomputed). The procedure, abridged:
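K562 cells at 2×10^6 cells/mL were treated with 10 μM compound for 30 min. Aliquots were heated for 3 min across 48°C-58°C, pooled, and extracted in PBS with 0.5% NP-40 at 4°C; soluble protein was the supernatant after 21,000xg for 90 min. Soluble protein was quantified by TMTpro 16plex LC-MS/MS with channel sums equalised, and reported as log2 fold change in thermal stability against DMSO controls, with values from duplicates.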
Take NFATC2 (UniProt Q13469): the log2 fold change is -0.341.

For the target MRPS18B (UniProt Q9Y676), the log2 fold change was 0.098.

PACS1 (UniProt Q6VY07): the log2 fold change is 0.038.

With NUP205 (UniProt Q92621), the log2 fold change was -0.025.

Regarding NA, A0A0B4J2A0, the log2 fold change is -0.024.

OSBP (UniProt P22059): the log2 fold change was -0.257 (active).

As to MKNK1 (UniProt Q9BUB5), the log2 fold change was 0.059.

On to NMNAT1 (UniProt Q9HAN9), for which the log2 fold change was 0.023.

For the target MRPS25 (UniProt P82663), the log2 fold change was -0.043.

On to NME1 isoform 2 (UniProt P15531), for which the log2 fold change was 0.182.

As to MRPL47 (UniProt Q9HD33), the log2 fold change was 0.118.

In the case of NDUFA12 (UniProt Q9UI09), the log2 fold change was -0.031.

Turning to MOV10 (UniProt Q9HCE1), the log2 fold change is 0.041.

As to MTHFD1, A0A384N5Y3, the log2 fold change was -0.099.

MRPS5 (UniProt P82675): the log2 fold change was 0.118.

For NFATC2IP (UniProt Q8NCF5), the log2 fold change is -0.153.

For the target NOL11 (UniProt Q9H8H0), the log2 fold change is 0.017.

NDUFA6 (UniProt P56556): the log2 fold change was 0.021.

For OSBPL8 (UniProt Q9BZF1), the log2 fold change was -0.086.

NOSIP (UniProt Q9Y314): the log2 fold change was -0.277.

With NR2C2 isoform 2 (UniProt P49116), the log2 fold change is -0.091.

On to NDUFB8 (UniProt O95169), for which the log2 fold change is 0.027.

As for NQO1 (UniProt P15559), the log2 fold change was 0.003.
